Bioassay records as filed in PubChem BioAssay.
Hits are enriched below; roughly 0.97% of the tested compounds scored in any of these assays.
TcdB GH inh: inhibitors of Clostridioides difficile toxin B glycohydrolase. TcdB glycohydrolase enzymatic assay, plate reader. inhibition, % at 9.99 µM. actives 0.24% (n = 350,000); in the data active = inhibition above about 10%
BioA inh-1: blocks M. tuberculosis BioA enzyme activity; inhibition, % at 9.99 µM; AID 602481; actives 0.096% (n = 360,000); purified M. tuberculosis BioA enzyme, plate reader; in the data active = inhibition above about 40%
Rv3671c protease: Rv3671c (M. tuberculosis) protease inhibition | AID 2606 | actives 0.048% (n = 320,000) | inhibition, % at 5.96 µM | P9WHR9; in the data active = inhibition above about 38%;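 also: extracellular domain of Rv3671c used as enzyme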
UGM FP inh: inhibitors of M. tuberculosis UDP-galactopyranose mutase. purified UGM, fluorescence polarization probe displacement. inhibition, % at 10 µM. actives 0.06% (n = 320,000). AID 504406; in the data active = inhibition above about 10%, passing the limit was not always enough
Target sequence (P9WIQ1 whole entry, looked up): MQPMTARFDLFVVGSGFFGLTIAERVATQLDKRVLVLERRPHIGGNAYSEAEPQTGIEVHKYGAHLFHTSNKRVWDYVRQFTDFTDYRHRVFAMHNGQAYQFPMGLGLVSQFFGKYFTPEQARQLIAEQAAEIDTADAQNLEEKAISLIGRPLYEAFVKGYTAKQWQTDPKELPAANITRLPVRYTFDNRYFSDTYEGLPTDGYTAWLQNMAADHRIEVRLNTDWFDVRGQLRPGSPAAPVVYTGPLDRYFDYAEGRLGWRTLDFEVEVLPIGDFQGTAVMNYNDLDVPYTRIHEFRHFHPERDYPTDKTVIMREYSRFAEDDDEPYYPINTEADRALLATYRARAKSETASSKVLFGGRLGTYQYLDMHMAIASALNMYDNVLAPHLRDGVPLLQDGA
RecA splice inh: Mtb RecA intein splicing inhibition; P9WHJ3; cell-free RecA intein splicing, fluorescence; inhibition, % (test concentration not listed); actives 0.75% (n = 290,000); AID 2221; in the data active = inhibition above about 30%
FadD28 FP inh: M. tuberculosis FadD28 bisubstrate binding inhibition; AID 588549; actives 0.22% (n = 360,000); inhibition, % at 12.5 µM; FadD28 bisubstrate probe binding, fluorescence polarization; in the data active = inhibition above about 8.5%, passing the limit was not always enough
BioA inh-2: inhibitors of Mycobacterium tuberculosis BioA enzyme | shares compounds with BioA inh-1 | purified BioA enzyme, plate reader, dose response | max activity, % | 310 tested, under 10 active;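 also: top concentration of the dilution series was 10 µM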
HepG2 cytotox: cytotoxicity in HepG2 cells | shares compounds with BioA inh-1 | plate reader | max activity, % | 310 tested, under 10 active | AID 651898
3T3 cytotox 5: cytotoxicity in NIH3T3 cells; shares compounds with BioA inh-1; plate reader; activity change, negative = cytotoxicity, % at 26 µM; 310 tested, under 10 active
Hits are given with their value; n = inactive; x = no result shown. Unless noted, no rule for the calls is given here.

SMILES	TcdB GH inh	BioA inh-1	Rv3671c protease	UGM FP inh	RecA splice inh	FadD28 FP inh	BioA inh-2	HepG2 cytotox	3T3 cytotox 5
Clc1ccc(CSc2nnc(-c3cccnc3)o2)cc1	x	65	n	n	n	n	n	n	n
Cc1[nH]nc2c1[C@@H](c1ccccc1[N+](=O)[O-])C(C#N)=C(N)O2	n	n	n	n	n	n	x	x	x
CO[C@H]1CN(C)C(=O)c2cc(NC(=O)NC(C)C)ccc2OC[C@H](C)N(C(=O)CC2CC2)C[C@H]1C	n	n	x	x	x	x	x	x	x
Cc1nnc(N/N=C/c2cccc(C(F)(F)F)c2)n1N	n	n	n	n	n	n	x	x	x
CC(Oc1ccc2ccc(=O)oc2c1)C(=O)N1CCOCC1 (stereo unspecified)	n	66	n	n	n	n	n	n	n
